In all, about 380,000 compounds went through this assay and about 4,000 (1.1%) were called active. Roughly 3% stayed inconclusive and do not appear here. Only a selection was taken, and actives are over-represented in it overall. Unmarked numbers belong to inactive results. Calls follow the shape of the dose curve; as a rule, active = well fitted activation curve with a large enough effect; inconclusive = small, poorly fitted or top-dose-only effect; inactive = no such curve, though single readings can be large or run the other way.
Potency is read from the fitted curve at half-maximal effect.

This assay is described as follows: qHTS Assay to Identify Small Molecule Activators of BRCA1 Expression. Also: nearly all actives have a fitted effect of over 80% in size. As to conditions: MCF7-BRCA1-FFLuc reporter, luminescence, 48 h; series mostly up to 46.1 µM; activation: at the top concentration. The method, boiled down: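 MCF7-BRCA1-FFLuc cells, 2000/well in phenol-red-free MEM, attached 2 h then treated 48 h at 37 C. Luciferase luminescence read 15 min after reagent; normalized to genistein maximum activation (10microM) and DMSO, concentration-response fitted.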
In general terms: In qHTS, concentration-response curves come from the screen itself.
In the case of `CCc1nn(CCCC(=O)NCc2ccccc2OC)c(=O)c2cc3occc3n12`, the “activation” value was 0.244%. On the same count and under the same terms, to `CC(=O)c1ccc(NC(=O)COc2ccccc2-c2nc(-c3ccccc3)no2)cc1` belongs 0%.

Turning to `Cc1nn(Cc2ccc(Cl)cc2)c(Cl)c1/C=N/NC(=O)CNc1ccccc1F`, the “activation” value was 23%.

For `CC(C)Oc1ccc(CNC(=O)C2CCN(c3nc4ccccc4n(C)c3=O)CC2)cc1`, the “activation” value was -1.95%. `O=C(NCc1ccccn1)c1cc(-c2ccccc2Cl)on1`: the Potency was 10 µM (active).

For `Cc1cccc(NC(=O)CSc2nnc(CCCCCNC(=O)OC(C)(C)C)o2)c1C`, the “activation” value is -6.49%. On to `COc1ccc(C(=O)CSc2nnnn2C)c(OC)c1`, for which the “activation” value was -6.19%.

For the compound `CC(C)CNC(=S)Nc1ccc(F)cc1`, the Potency is 10 µM (active). `O=[N+]([O-])c1ccc(NC(=S)N2CCN(c3ccccn3)CC2)cc1`: the “activation” value was -40.3%.

Consider `Cc1ccc(S(=O)(=O)NCC(=O)Nc2ccc3c(c2)OCCO3)cc1`, for which the “activation” value is 0%. For the compound `O=C(Nc1ccc(F)cc1F)c1ccc2c(=O)n3c(nc2c1)CCCCC3`, the “activation” value was 4.14%. Consider `CN(C)CCN(C(=O)C1=COCCO1)c1nc2ccc(Cl)cc2s1`, for which the Potency is 12.6 µM (active). With `CCS(=O)(=O)Nc1cccc(-c2cc(-c3ccccc3)c3cc(C)ccc3n2)c1`, the “activation” value is -71.4%. Turning to `O=C(CSCc1cccs1)N1CCCC1`, the Potency is 12.6 µM (active). Consider `COc1ccc(C(=O)Nc2ccc(F)cc2F)cc1`, for which the Potency is 6.31 µM (active). Consider `c1ccc(CCN2CN=C(Nc3nc4ccccc4o3)NC2)cc1`, for which the Potency is 7.94 µM (active). In the case of `CC1(C)Cc2ccccc2-c2c[nH]c(=O)n21`, the “activation” value is 7.61%. Turning to `O=C(NCc1cccnc1)c1nc(-c2cccs2)no1`, the “activation” value is -4.18%. The same measure, in the same setting: to `Cc1cccc(OCC(O)Cn2c(=N)n(CCN3CCOCC3)c3ccccc32)c1` (stereo not drawn) belongs -26.8%. The same measure, in the same setting: with `CC(C)CC(=O)NC(=S)Nc1ccc(F)cc1F` the figure was 46.9%.

For the compound `CCOc1cccc(OCCCOc2cccc3cccnc23)c1`, the “activation” value was 24.7%. For `COc1ccc(-n2c(=O)c3c(c4cc(OC)ccc4n3C)n(Cc3cccc(C)c3)c2=O)cc1`, the “activation” value was -15.1%. On to `Cc1cc2c(cc1C)C(c1cccc(OC(C)C)c1)CC(=O)N2` (stereo not drawn), for which the “activation” value was -12.9%.

Turning to `N#Cc1ccc[n+](CC(=O)c2ccc(O)c(O)c2)c1`, the “activation” value was 16.7%. `O=C(NCc1ccc(Cl)cc1)C1CCN(S(=O)(=O)c2cccs2)CC1`: the “activation” value is -3.74%.

With `Cc1ccccc1Nc1nn2c(=O)c3ccc(C(=O)NCCc4ccc(Cl)cc4)cc3nc2s1`, the “activation” value is 1.1%. The same measure, in the same setting: with `CCOc1ccc(C(=O)CCN2CCOCC2)cc1` the figure was -34.5%; with `Cc1ccc(C(=O)NNC2=Nc3cc([N+](=O)[O-])ccc3OC2)cc1`, -41.7%.

For the compound `COc1ccccc1C(=O)NC(=S)NC12CC3CC(CC(C3)C1)C2`, the “activation” value was -12.5%. As for `Cc1ccc(C)c(NC(=S)NNC(=S)Nc2ccc(C(C)C)cc2)c1`, the “activation” value was -7.76%. Turning to `COc1cccc(CNC(=O)c2cc(=O)[nH]c3ccc(S(=O)(=O)N4CCCCC4)cc23)c1`, the “activation” value was 3.87%. As for `CN(C)c1ccc(N/C=C/C(=O)C(F)(F)F)cc1`, the “activation” value is 17.9%. Turning to `COc1ccc(CCNC(=O)CCCCn2c(=O)c3ccccc3n(Cc3ccccc3)c2=O)cc1OC`, the “activation” value was 0%. In the case of `CCc1nn(CC(=O)NCC(C)c2ccccc2)c(=O)c2cc3occc3n12` (stereo not drawn), the “activation” value is 10.8%. As to `Cc1ccsc1C(=O)NCCc1ccco1`, the Potency was 4.47 µM (active). `O=C(NC1CCCC1)C(=O)c1c[nH]c2ccccc12`: the Potency was 11.2 µM (active). With `O=C1c2ccccc2C(=O)N1c1ccc(S(=O)(=O)N2CCOCC2)c2ccccc12`, the “activation” value is 1.74%. Take `Cc1cnc(C(=O)OCC(=O)N2CCc3ccccc32)cn1`: the “activation” value is 45.7%. For the compound `CCN(C(=O)Cn1cnc2sc(C)c(S(=O)(=O)N3CCN(c4ncccn4)CC3)c2c1=O)c1ccccc1F`, the “activation” value is 6.29%. As to `C/C(=C\C(=O)c1cccnc1)Nc1ccc(C)c(C)c1`, the Potency is 12.6 µM (active).

As for `Cc1c(CCO)sc[n+]1CC(=O)c1ccc2ccccc2c1`, the “activation” value is 16.3%. With `COc1cccc(C(O)Cc2nc3ccccc3n2C)c1OC` (stereo not drawn), the “activation” value was 43%. As for `Cc1ccc(C(=O)O/N=C(\N)c2ccccn2)cc1Cl`, the “activation” value is -57.3%. Take `CC(C)(C)OC(=O)NCCCCCC(=O)N/N=C/c1coc2ccccc2c1=O`: the Potency is 11.2 µM (active). With `O=C(Nc1ccccc1C(F)(F)F)c1cc(-c2ccc(O)cc2)on1`, the Potency is 11.2 µM (active). `Cc1ccc(-c2cc(-c3coc4ccccc4c3=O)c3c(n2)-c2cc(Cl)ccc2OC3)cc1`: the “activation” value is 5.07%.

On to `Cc1oc2ncn(CC(C)C)c(=O)c2c1C(=O)N1CCN(c2ccccc2F)CC1`, for which the “activation” value was 0%.

In the case of `CCN(CCCNC(=O)c1cc2cc3cc(OC)ccc3nc2s1)c1ccccc1`, the “activation” value was 8.15%. In the case of `CN(N=O)c1ccc(C=C2c3ccccc3-c3ccccc32)cc1`, the “activation” value was -55.1%. For `Cc1[nH]c2ccccc2c1SCC(=O)Nc1nccs1`, the “activation” value is 79.8%. On to `COc1ccc(COCC(O)CN2CCC(C(N)=O)CC2)cc1` (stereo not drawn), for which the “activation” value was -22.9%.

Regarding `O=[N+]([O-])c1cccc(/C=N/Nc2ncc(Br)cn2)c1`, the Potency was 4.47 µM (active). `Cc1cc(C)c2nc(NC(=O)C3CCCO3)sc2c1` (stereo not drawn): the Potency is 15.8 µM (active). Turning to `O=C(NCc1csc(-c2cccs2)n1)C1CC1`, the Potency was 11.2 µM (active). For `C=C1C=C(C(F)F)n2ncc(C(=O)NCCc3ccccc3OC)c2N1`, the “activation” value was -8.16%. Still for that read-out and setting: with `CCOC(=O)Cn1c(=O)n(-c2ccccc2OC)c2nc(-c3cccc(F)c3)nc(C(N)=O)c21` the figure was -41.4%. Turning to `CCCCCCOC(=O)NCC(O)c1ccccc1` (stereo not drawn), the Potency is 2.82 µM (active). `CCC(=O)c1c[nH]c(C(=O)NCC2CCCO2)c1` (stereo not drawn): the “activation” value was -7.15%. On to `O=C(NCCCc1ccccc1)C(=O)c1c[nH]c2ccccc12`, for which the “activation” value was 61.3%. In the case of `COc1ccc(-c2nc3ccccc3o2)cc1NC(=O)c1cc([N+](=O)[O-])ccc1N1CCOCC1`, the “activation” value was 11.7%. Take `Cn1c(=O)c2sccc2n2c(CCC(=O)NCc3ccccc3Cl)nnc12`: the “activation” value was 0.707%.

Take `CC(C)(C)NC(=O)CSc1nc(-c2ccc(F)cc2)cc(C(F)(F)F)n1`: the “activation” value was -3.74%. `O=S(=O)(NCCOc1cccc2cccnc12)c1ccc(F)cc1`: the “activation” value is 9%. For the compound `Cc1cc(C)cc(NC(=O)CCS(=O)(=O)c2cc3c4c(c2)CCN4C(=O)CC3)c1`, the “activation” value is 6.06%.

`Cc1csc(NCC(=O)c2c[nH]c3ccccc23)n1`: the “activation” value is 14%. Regarding `CCOc1ccccc1NC(=O)C1=C(C)Nc2ncnn2C1c1ccc(NC(C)=O)cc1` (stereo not drawn), the “activation” value is -11.2%. In the case of `COc1ccc(CNc2nc(-c3ccc(Cl)cc3)cc(C(F)(F)F)n2)cc1`, the “activation” value is -6.97%. Regarding `O=C(CSc1nnc(SCc2ccc(Cl)cc2)s1)N/N=C/c1ccccc1Cl`, the “activation” value was 11.2%. As for `Cc1cc(C(=O)COc2ccccc2Cl)c(C)n1C1CC1`, the Potency is 12.6 µM (active). `COc1cccc(Nc2nc(N)c([N+](=O)[O-])c(NCc3ccco3)n2)c1`: the “activation” value was 0.078%. With `CCc1ccc(NC(=O)Cn2ncn3c(cc4ccccc43)c2=O)cc1`, the “activation” value is -0.0009%.

Regarding `COc1ccc(Cc2nc3ccc(C(=O)NCc4ccc(OC)cc4OC)cc3o2)cc1`, the “activation” value is -11.6%. For `CC(=O)c1ccc(NC(=S)NC(=O)CC(C)C)cc1`, the Potency was 7.94 µM (active). As for `COc1ccc(COC(=O)c2n[nH]c3ccccc23)cc1F`, the Potency is 14.1 µM (active). Regarding `O=C(Nc1cccc2cccnc12)c1cccc2c(Br)cccc12`, the “activation” value was -31.4%. Regarding `O=C(CCn1c(=O)c2ccccc2n(Cc2ccc(Cl)cc2)c1=O)NCc1ccc2c(c1)OCO2`, the “activation” value was 6.66%. Take `COc1ccc(CCNC(=O)CCCn2c(=O)c3ccccc3n(Cc3ccc(C)cc3)c2=O)cc1OC`: the “activation” value is 4.93%. For the compound `Cc1cccc2nc(CNc3ccc(F)cc3)cn12`, the Potency is 12.6 µM (active). Turning to `O=C(CC(c1ccccc1)c1ccccc1)NCC(O)c1ccc([N+](=O)[O-])cc1` (stereo not drawn), the “activation” value is -36.3%. Same read-out and setting: to `O=C(NC(Cc1c[nH]c2ccccc12)C(=O)N/N=C/c1ccc(Br)cc1)c1cccs1` (stereo not drawn) belongs -83.7%. As for `COc1ccc(Cn2c(C)c(C)c(C#N)c2NC(=O)Nc2ccc(F)cc2)cc1`, the “activation” value is 0%.

`NS(=O)(=O)c1ccc(CCNC(=O)c2ccc(Cl)cc2[N+](=O)[O-])cc1`: the “activation” value was -10.3%. Consider `CN(Cc1ccccc1)c1ccc(/C=C/c2ccnc3ccccc23)cc1`, for which the “activation” value was -21.5%. Turning to `CCCCn1nc(C(=O)N2CCc3ccccc32)c2ccccc2c1=O`, the “activation” value was -9.5%. Consider `COc1ccc(-c2nc3nc(C)cc(C)n3c2Nc2c(C)cccc2C)cc1`, for which the “activation” value was -20.3%. On to `CCCCn1c(CNC(=O)C23CC4CC(CC(C4)C2)C3)nnc1SCC(=O)Nc1ccc(C)cc1`, for which the “activation” value was -13.4%.

With `Cc1cccc(NC(=O)c2nnn(CC(=O)Nc3ccc(C(C)C)cc3)c2N)c1C`, the “activation” value is 72.2%. Still for that read-out and setting: to `COc1ccc(NC(=O)c2cnc(Nc3ccc(C)c(Cl)c3)c3ccccc23)cc1OC` belongs -4.92%; to `CCc1ccccc1OCC(=O)Nc1ccc2c(c1)OCCO2`, 94.9%.

Take `CCN(C(=O)c1sc2cc(OC)ccc2c1Cl)c1ccccc1`: the “activation” value was -24.9%. Take `CCN(CC)S(=O)(=O)c1ccc(-c2cn3ccc(C)cc3n2)cc1`: the Potency was 3.55 µM (active). For the compound `CC(C)CC(=O)NC(=S)NNC(=O)c1cccc([N+](=O)[O-])c1`, the “activation” value was -31.6%. For the compound `COc1cc(OC)c(C(=S)N2CCCC2)cc1OC`, the “activation” value was -5.45%. With `CC(C)c1ccc(C(=O)NCCCc2ccccc2)cc1`, the Potency was 10 µM (active). `O=C(COc1cccc(-n2cnnn2)c1)NCCC1=CCCCC1`: the “activation” value was -2.75%. `O=C(CSc1ccccc1)Nc1nnc(/C=C/c2ccccc2)s1`: the “activation” value was 70.1%. Turning to `CCn1nc(C)c(/C=N/NC(=O)Cc2ccc(Cl)cc2)c1C`, the Potency was 7.94 µM (active). `Fc1cc(F)c2nc(N3CCOCC3)sc2c1`: the Potency was 12.6 µM (active). For the compound `O=C(NCc1ccco1)c1sc2cccc(F)c2c1Cl`, the “activation” value was 60.2%. On to `S=C(Nc1ccc2c(c1)OCO2)N1CCCC1`, for which the “activation” value is 56.2%. As for `CCOc1ccc(N2CC(C(=O)NCc3ccccn3)CC2=O)cc1` (stereo not drawn), the “activation” value is -0.452%. Take `CC(C)(C(=O)NO)c1ccccc1`: the “activation” value was 28.4%.

Regarding `O=C(COC(=O)c1ccccc1C(=O)c1ccccc1)c1ccco1`, the “activation” value is 2.69%. `O=C(Nc1ccc([N+](=O)[O-])cc1)OCCc1ccccn1`: the Potency is 2.82 µM (active). Consider `CCOc1ccc(S(=O)(=O)N(CC(=O)NCCSCc2ccc(C)cc2)c2ccccc2)cc1`, for which the “activation” value was 19.9%. On to `CCS(=O)(=O)N1CCc2cc(C(=O)N3CCN(c4ccccc4OC)CC3)ccc21`, for which the “activation” value was -1.91%. For `Cc1ccsc1/C=C1\SC(N2CCOCC2)=NC1=O`, the Potency is 11.2 µM (active).

In the case of `O=C(Nc1ccc2c(c1)OCCO2)C(C1CC1)N1CCC(Cc2ccccc2)CC1` (stereo not drawn), the “activation” value is -7.79%.

The values above are taken from PubChem BioAssay AID624202 (National Center for Advancing Translational Sciences (NCATS), 2012).
